Records with an inconclusive call do not appear. Activity calls are given as the source filed them. Calls come from the whole dose curve; as a rule, active = well fitted curve in the direction sought with a large enough effect; inconclusive = small, poorly fitted or top-dose-only effect, or another doubt; inactive = no such curve, though single readings can be large; an effect the other way counts as inactive or inconclusive.
These compounds were tested against Aldehyde dehydrogenase, mitochondrial (Homo sapiens) (UniProt P05091) (assay: qHTS for Inhibitors of the Aldehyde Dehydrogenase Family (ALDH2) Primary screen (AID 2061308;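 note: plate controls were vehicle for no effect and reference inhibitor for full effect; nearly all actives have a fitted effect of over 55% in size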)). Conditions: ALDH2 enzyme inhibition qHTS, 1536-well; series mostly up to 56 µM; activity change, negative = inhibition: at the top concentration.

Compound	activity change, negative = inhibition	Potency
C=Cc1nc(Nc2cc(F)cc(F)c2)nc(NC2CCCC2)n1	7.07% (inactive)	–
Cc1cccc(C(=O)NCC(=O)OC(C(=O)Nc2cc(C(F)(F)F)ccc2Cl)c2ccccc2)c1 (stereo not given)	-5.99% (inactive)	–
N#Cc1ncc(C(=O)OCC(=O)NC2C3CC4CC(C3)CC2C4)cn1 (stereo not given)	-3.56% (inactive)	–
O=C1Nc2ccccc2/C1=C/c1ccc[nH]1	3.31% (inactive)	–
COc1cc(-c2csc(N3CCC(C(N)=O)CC3)n2)cc(OC)c1OC	-0.36% (inactive)	–
Cc1ccc(C(=O)NC2CCN(C#N)CC2)cc1	0.544% (inactive)	–
Cc1ccc(-c2csc(NC(=O)c3ccncc3NS(=O)(=O)c3ccc(C)cc3)n2)cc1	3.24% (inactive)	–
Cc1cccc(Cn2ncc3c4sc(C)cc4n(C)c3c2=O)c1	10.9% (inactive)	–
COC(=O)c1ccc(O)c2ncc(-c3ccc(C(=O)NCCCN(C)C)cc3)cc12	14.1% (inactive)	–
CSc1cnc(-c2ccccc2C(C)C)nc1NCc1ccc(-c2cccnc2)cc1	-8.93% (inactive)	–
N[C@@H](Cc1ccc(O[S+](=O)([O-])c2cccc3cnccc23)cc1)C(=O)N1CCN(c2ccccc2)CC1	7.22% (inactive)	–
Cc1nc(NCCO)c2nc(-c3ccccc3)n(CCN(C)C)c2n1	9.39% (inactive)	–
O=C(O)CCc1cc(F)c(S(=O)(=O)N2CCN(S(=O)(=O)c3ccc4c(c3)OCCO4)CC2)cc1F	2.44% (inactive)	–
O=C1CCCC2=C1C(c1[nH]ncc1Cl)N=C(Nc1nc3cc(Cl)ccc3o1)N2 (stereo not given)	11.5% (inactive)	–
COc1cc(Nc2nc(-c3ccncc3)nc3ccccc23)ccc1F	–	inactive
Cc1ccc(S(=O)(=O)Nc2ccc(C(=O)Nc3nc(-c4ccc(Cl)cc4)cs3)cc2)cc1	-7.83% (inactive)	–
C=C(C)C(=O)O[C@H]1[C@H]2C(=C)C(=O)O[C@@H]2C[C@@H](C)[C@@H]2O[C@@H]2C(=O)[C@](C)(O)[C@@H]1OC(=O)C(=C)C	12.9% [at 28 µM] (inactive)	–
COc1cccc(C2C(C#N)=C(NC(=O)NCc3ccccc3)Oc3ccc4ccccc4c32)c1 (stereo not given)	-2.89% (inactive)	–
O=C(Cc1nnc(-c2cc3ccccc3[nH]2)s1)Nc1cc(C(F)(F)F)ccc1Cl	–	inactive
O=c1[nH]c(CCl)nc2sc3c(c12)CCC3	3.15% (inactive)	–

Compound	activity change, negative = inhibition	Potency
CNc1oc(-c2cccc3ccccc23)nc1C(=O)OC	5.46% (inactive)	–
O=C(O)c1ccc(S(=O)(=O)N[C@H](Cc2c[nH]c3ccccc23)C(=O)O)cc1	0.816% (inactive)	–
CN(Cc1ccc(-c2ccccc2)cc1)c1nc(-c2ccccc2C(F)(F)F)nc2ccccc12	4.38% (inactive)	–
CCCCNc1nc(C)nc2c1nc(-c1ccccc1)n2CC1CCCN1CC (stereo not given)	7.72% (inactive)	–
Cc1cc(N[S+](=O)([O-])c2ccc(NC(=O)Cc3ccc(Cl)nc3)cc2)no1	-0.698% (inactive)	–
COC(=O)C(CC1(O)c2ccccc2N2C(=O)C(C)(C)N(O)C21)n1cnc2ccccc2c1=O (stereo not given)	-11.3% [at 28 µM] (inactive)	–
O=S(=O)(Nc1ccccc1F)c1ccc(O)c2ncccc12	-5.21% (inactive)	–
O=[S+]([O-])(Nc1ccccc1)c1ccc(NCc2cccc(Cl)c2F)cc1	-20.3% (inactive)	–
CCOC(=O)C1CCN(C(=O)C(C)(C)NC(=O)Nc2ccc(Oc3ccccc3)cc2)CC1	-13.5% (inactive)	–
COc1ccc2nc(-c3cccc(OCc4ccccc4)c3)sc2c1	6.75% (inactive)	–
Cc1ccc(OCCn2c(CCNC(=O)OC(C)(C)C)nc3ccccc32)cc1	3.38% (inactive)	–
Cc1nnc(-c2ccccc2)n1CCCn1ccnc1	10.6% (inactive)	–
Cc1nnc2sc(-c3cccc(NC(=O)c4ccc(-c5cccc(Cl)c5)o4)c3)nn12	-13.6% (inactive)	–
Cc1ccc(-n2nc3c(N4CCCC(C(=O)NCc5ccccc5C)C4)nnc(C)c3c2C)cc1 (stereo not given)	8.82% (inactive)	–
O=C(O)CNc1cccc(-c2nn3c(=O)cc(N4CCNCC4)nc3s2)c1	0.814% (inactive)	–
Cc1ccc(C(=O)Oc2ccc(-c3nc4ccccc4[nH]3)cc2)cc1Br	1.65% (inactive)	–
COc1cc(-c2ccc3ncnc(NCC4CCCO4)c3c2)cc(OC)c1OC (stereo not given)	-2.05% (inactive)	–
O=C(Cn1cc(CN(Cc2ccccc2)Cc2ccccc2)nn1)Nc1cc(C(F)(F)F)ccc1Cl	-3.62% (inactive)	–
COc1ccc(C2C3=C(N=CN(CCN4CCOCC4)C3N)Oc3ccccc32)cc1OC (stereo not given)	-9.1% (inactive)	–
Cc1ccc(OCCn2c(CCNC(=O)c3ccccc3F)nc3ccccc32)cc1	-1.1% (inactive)	–

What follows are compounds tested against Retinaldehyde dehydrogenase 3 (Homo sapiens) (UniProt P47895) (assay: qHTS for Inhibitors of the Aldehyde Dehydrogenase Family (ALDH1A3) Primary screen (AID 2061315;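 note: plate controls were DMSO vehicle for no effect and reference inhibitor for full effect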)). Conditions: ALDH inhibition qHTS; series mostly up to 56 µM; activity change, negative = inhibition: at the top concentration.

Compound	activity change, negative = inhibition	Potency
C=Cc1nc(Nc2cc(F)cc(F)c2)nc(NC2CCCC2)n1	6.14% (inactive)	–
Cc1cccc(C(=O)NCC(=O)OC(C(=O)Nc2cc(C(F)(F)F)ccc2Cl)c2ccccc2)c1 (stereo not given)	9.59% (inactive)	–
N#Cc1ncc(C(=O)OCC(=O)NC2C3CC4CC(C3)CC2C4)cn1 (stereo not given)	8.98% (inactive)	–
O=C1Nc2ccccc2/C1=C/c1ccc[nH]1	-14.8% (inactive)	–
COc1cc(-c2csc(N3CCC(C(N)=O)CC3)n2)cc(OC)c1OC	-12.4% (inactive)	–
Cc1ccc(C(=O)NC2CCN(C#N)CC2)cc1	-11.4% (inactive)	–
Cc1ccc(-c2csc(NC(=O)c3ccncc3NS(=O)(=O)c3ccc(C)cc3)n2)cc1	14.1% (inactive)	–
Cc1cccc(Cn2ncc3c4sc(C)cc4n(C)c3c2=O)c1	0.26% (inactive)	–
COC(=O)c1ccc(O)c2ncc(-c3ccc(C(=O)NCCCN(C)C)cc3)cc12	-21.1% (inactive)	–
CSc1cnc(-c2ccccc2C(C)C)nc1NCc1ccc(-c2cccnc2)cc1	-10.3% (inactive)	–
N[C@@H](Cc1ccc(O[S+](=O)([O-])c2cccc3cnccc23)cc1)C(=O)N1CCN(c2ccccc2)CC1	3.73% (inactive)	–
Cc1nc(NCCO)c2nc(-c3ccccc3)n(CCN(C)C)c2n1	15.4% (inactive)	–
O=C(O)CCc1cc(F)c(S(=O)(=O)N2CCN(S(=O)(=O)c3ccc4c(c3)OCCO4)CC2)cc1F	3.33% (inactive)	–
O=C1CCCC2=C1C(c1[nH]ncc1Cl)N=C(Nc1nc3cc(Cl)ccc3o1)N2 (stereo not given)	1.9% (inactive)	–
COc1cc(Nc2nc(-c3ccncc3)nc3ccccc23)ccc1F	–	inactive
Cc1ccc(S(=O)(=O)Nc2ccc(C(=O)Nc3nc(-c4ccc(Cl)cc4)cs3)cc2)cc1	-0.776% (inactive)	–
C=C(C)C(=O)O[C@H]1[C@H]2C(=C)C(=O)O[C@@H]2C[C@@H](C)[C@@H]2O[C@@H]2C(=O)[C@](C)(O)[C@@H]1OC(=O)C(=C)C	5.58% [at 28 µM] (inactive)	–
COc1cccc(C2C(C#N)=C(NC(=O)NCc3ccccc3)Oc3ccc4ccccc4c32)c1 (stereo not given)	0.374% (inactive)	–
O=C(Cc1nnc(-c2cc3ccccc3[nH]2)s1)Nc1cc(C(F)(F)F)ccc1Cl	–	inactive
O=c1[nH]c(CCl)nc2sc3c(c12)CCC3	-0.0527% (inactive)	–

Compound	activity change, negative = inhibition	Potency
CNc1oc(-c2cccc3ccccc23)nc1C(=O)OC	0.385% (inactive)	–
O=C(O)c1ccc(S(=O)(=O)N[C@H](Cc2c[nH]c3ccccc23)C(=O)O)cc1	6.18% (inactive)	–
CN(Cc1ccc(-c2ccccc2)cc1)c1nc(-c2ccccc2C(F)(F)F)nc2ccccc12	-14.6% (inactive)	–
CCCCNc1nc(C)nc2c1nc(-c1ccccc1)n2CC1CCCN1CC (stereo not given)	2.81% (inactive)	–
Cc1cc(N[S+](=O)([O-])c2ccc(NC(=O)Cc3ccc(Cl)nc3)cc2)no1	-6.39% (inactive)	–
COC(=O)C(CC1(O)c2ccccc2N2C(=O)C(C)(C)N(O)C21)n1cnc2ccccc2c1=O (stereo not given)	5.16% [at 28 µM] (inactive)	–
O=S(=O)(Nc1ccccc1F)c1ccc(O)c2ncccc12	-11% (inactive)	–
O=[S+]([O-])(Nc1ccccc1)c1ccc(NCc2cccc(Cl)c2F)cc1	-10.1% (inactive)	–
CCOC(=O)C1CCN(C(=O)C(C)(C)NC(=O)Nc2ccc(Oc3ccccc3)cc2)CC1	-8.83% (inactive)	–
COc1ccc2nc(-c3cccc(OCc4ccccc4)c3)sc2c1	-8.51% (inactive)	–
Cc1ccc(OCCn2c(CCNC(=O)OC(C)(C)C)nc3ccccc32)cc1	8.68% (inactive)	–
Cc1nnc(-c2ccccc2)n1CCCn1ccnc1	-8% (inactive)	–
Cc1nnc2sc(-c3cccc(NC(=O)c4ccc(-c5cccc(Cl)c5)o4)c3)nn12	-11% (inactive)	–
Cc1ccc(-n2nc3c(N4CCCC(C(=O)NCc5ccccc5C)C4)nnc(C)c3c2C)cc1 (stereo not given)	2.04% (inactive)	–
O=C(O)CNc1cccc(-c2nn3c(=O)cc(N4CCNCC4)nc3s2)c1	-0.491% (inactive)	–
Cc1ccc(C(=O)Oc2ccc(-c3nc4ccccc4[nH]3)cc2)cc1Br	-0.888% (inactive)	–
COc1cc(-c2ccc3ncnc(NCC4CCCO4)c3c2)cc(OC)c1OC (stereo not given)	-12.3% (inactive)	–
O=C(Cn1cc(CN(Cc2ccccc2)Cc2ccccc2)nn1)Nc1cc(C(F)(F)F)ccc1Cl	0.363% (inactive)	–
COc1ccc(C2C3=C(N=CN(CCN4CCOCC4)C3N)Oc3ccccc32)cc1OC (stereo not given)	-2.42% (inactive)	–
Cc1ccc(OCCn2c(CCNC(=O)c3ccccc3F)nc3ccccc32)cc1	-1.03% (inactive)	–

— PubChem BioAssay (NCATS)
